Source: PubChem BioAssay
The list is not random: actives were taken first. Their share in the collection is about 27%.
CYP2C9 inhib = inhibitors of human CYP2C9 | inhibition, % at 5 µM | 20% of 96,000 active | P11712 | CYP2C9 Supersomes, luciferin-H conversion, luminescence;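 active means blocking of liver enzyme CYP2C9 beyond about 50% at 5 µM, limit read from the data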
sEH act = activators of human soluble epoxide hydrolase. P34913. purified human sEH enzymatic activity, activator screen. activation, % at 2 µM. 0.04% of 91,000 active. AID 717; in the data active means activation above about 37%
CYP2C19 inh = human CYP2C19 inhibition; CYP2C19 Supersomes, luciferin-H EGE luminescence, 30 min; inhibition, % at 5 µM; 21% of 96,000 active; AID 778;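 active means CYP2C19 inhibition above a set limit at 5 µM in the primary screen, cut at about 50% in these data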
CYP2C19 activ = cytochrome P450 2C19 (human) activation. P33261. recombinant CYP2C19, luciferin-H EGE luminescence; stronger effect = higher value; 0 = fully inhibited enzyme, 1 = untreated enzyme. activation factor at 5 µM. 96,000 tested, under 10 active. AID 1025;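 active means activation factor of at least 2 at 5 µM in the primary screen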
sEH inhibitor = inhibitors of human soluble epoxide hydrolase | P34913 | recombinant human sEH enzymatic activity assay | inhibition, % at 2 µM | 0.34% of 91,000 active; in the data active means inhibition above about 80%
CYP2C9 activ = activators of human CYP2C9 | recombinant CYP2C9, luciferin-H conversion, luminescence; stronger effect = higher value; factor 1 = untreated enzyme, 0 = blocked | activation factor at 5 µM | 1.4% of 96,000 active | AID 1024;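 active means activation factor of 2 or more for CYP2C9 at a 5 µM dose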
Numbers stand for hits; n = inactive; x = no result given.

SMILES | CYP2C9 inhib | sEH act | CYP2C19 inh | CYP2C19 activ | sEH inhibitor | CYP2C9 activ
O=C(CS(=O)(=O)c1c[nH]c2ccccc12)NC1CCCCC1 | n | n | 51 | n | n | n
CCC1CCCCN1S(=O)(=O)c1ccc2c(c1)CCN2C(=O)C1CCC1 (stereo not given) | 52 | x | n | n | x | n
COCC(=O)Nc1ccc(S(=O)(=O)NCCc2ccccc2)cc1 | 69 | n | 95 | n | n | n
COc1ccc(S(=O)(=O)N(C)CC(=O)N2CCCCCC2)cc1OC | n | n | n | n | n | n
O=C(CC(c1ccc(F)cc1)c1ccco1)N1CCOCC1 (stereo not given) | n | n | 74 | n | n | n
Cc1nc(-c2cccc(S(=O)(=O)N3CCOCC3)c2)cs1 | 66.5 | n | 75.5 | n | n | n
CCc1ccc2[nH]c(=O)c(C(c3nnnn3CCOC)N3CCN(c4ccc(F)cc4)CC3)cc2c1 (stereo not given) | 69 | n | 96 | n | n | n
O=C(CN(c1ccccc1)S(=O)(=O)c1ccc(F)cc1)N1CCCCCC1 | n | n | n | n | n | n
O=c1cc(CO)occ1OCc1cccc(F)c1 | n | n | n | n | n | n
Cc1nc2cc(CO)ccc2n1C | n | n | n | n | n | n
N#CC1C(C#N)N2CCCN2C1c1ccc(Cl)cc1 (stereo not given) | x | n | x | x | n | x
Cn1c(=O)oc2cc(S(=O)(=O)N3CCC(C(=O)N4CCc5ccccc5C4)CC3)ccc21 | n | n | n | n | n | n
COc1ccc(S(=O)(=O)n2nc(OC(=O)c3ccccc3Br)cc2N)cc1 | 92.6 | n | n | n | n | n
O=C(Nc1ccc(Cl)cc1)N1CCC(c2nc(-c3ccccc3Cl)no2)CC1 | n | n | n | n | 88 | n
COc1cc(C#CC#CCN2CCCCC2)ccc1O | n | n | n | n | n | n
COc1ccccc1CNc1nc2nc(C)cc(=O)n2[nH]1 | n | n | n | n | n | n
O=C(N1CCCC1)N1CCN(c2ncnc3c(-c4ccc(Cl)cc4)nsc23)CC1 | n | x | n | n | x | n
COc1cc(NC(=O)C2COc3ccccc3O2)c(OC)cc1Cl (stereo not given) | 84 | n | 86 | n | n | n
CCCCCn1c(SCC2CCCO2)nc2cc(C(=O)N3CCC(C(N)=O)CC3)ccc2c1=O (stereo not given) | 53 | x | n | n | x | n
Cc1ccc(NC(=O)CCC(=O)NNC(=O)c2cccs2)c(C)c1 | n | n | n | n | n | n
C=CCn1c(SCCOc2ccc(OC)cc2)nnc1C(C)NC(=O)Cc1ccc(OC)cc1 (stereo not given) | 67.8 | n | 76.7 | n | n | n
CC1(C)CC2CC(C)(CN2C(=O)COC(=O)Cn2[nH]c(=O)c3ccccc3c2=O)C1 (stereo not given) | n | n | n | n | n | n
COc1ccc(S(=O)(=O)N(CC(N)=O)C2CCCCC2)cc1Cl | n | n | 72 | n | n | n
Cc1cc(C(=O)Nc2c(C)cccc2C)n(-c2ccccc2)n1 | n | n | n | n | n | n
COc1ccc(NCc2nnc(SCC(=O)N3CCCc4ccccc43)o2)cc1 | 60 | n | n | n | n | n
SMILES | CYP2C9 inhib | sEH act | CYP2C19 inh | CYP2C19 activ | sEH inhibitor | CYP2C9 activ
COc1ccc(CCNC(=O)c2nonc2N)cc1 | x | n | x | x | n | x
CCOC(=O)c1nc2cc3n(c(CC(C)C)c-2c1C)CC(C)=C3C | x | n | x | x | n | x
COCCCNC(=O)C(C#N)c1nc2ccccc2nc1N1CCN(Cc2ccccc2)CC1 (stereo not given) | 93 | x | 92 | n | x | n
COc1ccc(-c2c(C#N)c(C)nc3c2C(=O)c2ccccc2-3)cc1 | n | n | 56.6 | n | n | n
CC(C)(C)c1cc(CN2CCCC(O)C2)c(O)c(C(C)(C)C)c1 (stereo not given) | n | x | n | n | x | n
Cn1nnnc1SCCNCc1ccncc1 | n | n | n | n | n | n
Cc1occc1C(=O)Nc1ccc(Br)cc1F | n | n | 50 | n | n | n
O=C(c1ccc(S(=O)(=O)N2CCOCC2)cc1)N1CCN(c2ccccc2F)CC1 | n | n | n | n | n | n
Cn1c(SCC(=O)Nc2ccc3c(c2)OCO3)nnc1-c1cnccn1 | n | n | n | n | n | n
Cc1occc1C(=O)Nc1c(F)cc(F)cc1Br | n | n | n | n | n | n
CCOC(=O)c1ccccc1NC(=O)c1ccc(F)cc1 | n | n | n | n | n | n
